In PubChem BioAssay AID1159580 (chemical genetic matrix, 2015):
Hit rate of the full screen: of about 5,500 compounds, about 2,000 (36%) were called active. Inconclusive results (about 18%) are left out. Rule as the data show it: active = normalized growth mostly below about 0.91 (no sharp cut-off); inconclusive = no clear call, values can overlap the other calls; inactive = mostly above about 0.92. Some of the results follow.

Test: chemical genetic growth profiling, strain panel (AID 1159580);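 also: tested at 20 µM; growth read once vehicle control cultures reached saturation at 30 °C; 1 = growth at the plate median or of vehicle wells; lower values mean less growth of the strain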
Conditions: S. cerevisiae deletion strains, growth OD

Measured: normalized growth

CCOC(=O)NC(=S)Nc1ccc(C(C)(C)C)cc1NC(=S)NC(=O)OCC
inactive: locus YAR019C, strain CDC15, hits give low values 0.986 | locus YBL105C, strain PKC1, hits give low values 0.985 | locus YBR135W, strain CKS1, hits give low values 0.98 | locus YBR136W, strain MEC1, hits give low values 0.979 | locus YBR160W, strain CDC28, hits give low values 0.991 | locus YDL017W, strain CDC7, hits give low values 0.989 | locus YDL028C, strain MPS1, hits give low values 0.979 | locus YDL101C, strain DUN1, hits give low values 0.982 | locus YDL108W, strain KIN28, hits give low values 0.985 | locus YDL132W, strain cdc53, hits give low values 0.983 | locus YDL214C, strain PRR2, hits give low values 0.94 | locus YDR052C, strain DBF4, hits give low values 0.982 | locus YDR054C, strain cdc34, hits give low values 0.983 | locus YDR226W, strain ADK1, hits give low values 0.988 | locus YDR477W, strain SNF1, hits give low values 0.921 | locus YER123W, strain YCK3, hits give low values 0.879 | locus YER133W, strain GLC7, hits give low values 0.934 | locus YFL009W, strain cdc4, hits give low values 0.974 | locus YFL029C, strain CAK1, hits give low values 0.985 | locus YFR003C, strain YPI1, hits give low values 0.986 | locus YFR019W, strain FAB1, hits give low values 0.922 | locus YFR028C, strain CDC14, hits give low values 0.986 | locus YGR040W, strain KSS1, hits give low values 0.923 | locus YGR052W, strain FMP48, hits give low values 1.04 | locus YGR092W, strain DBF2, hits give low values 0.572 | locus YHR030C, strain SLT2, hits give low values 1.08 | locus YHR079C, strain IRE1, hits give low values 0.985 | locus YHR082C, strain KSP1, hits give low values 1.05 | locus YHR205W, strain SCH9, hits give low values 0.985 | locus YIL147C, strain SLN1, hits give low values 0.978 | locus YJL095W, strain BCK1, hits give low values 0.995 | locus YJL128C, strain PBS2, hits give low values 0.944 | locus YJL157C, strain FAR1, hits give low values 0.911 | locus YJR016C, strain ILV3, hits give low values 0.981 | locus YJR066W, strain TOR1 (second series), hits give low values 0.778 | locus YJR066W, strain TOR1, hits give low values 1.06 | locus YKL048C, strain ELM1, hits give low values 0.928 | locus YKL067W, strain YNK1, hits give low values 0.932 | locus YKL101W, strain HSL1, hits give low values 0.961 | locus YKL193C, strain SDS22, hits give low values 0.987 | locus YKL203C, strain TOR2, hits give low values 0.989 | locus YLR113W, strain HOG1, hits give low values 1.02 | locus YLR133W, strain CKI1, hits give low values 0.948 | locus YLR403W, strain SFP1, hits give low values 0.91 | locus YML070W, strain DAK1, hits give low values 0.925 | locus YMR001C, strain CDC5, hits give low values 0.985 | locus YMR205C, strain PFK2 (second series), hits give low values 0.924 | locus YMR277W, strain FCP1, hits give low values 0.981 | locus YNL006W, strain LST8, hits give low values 0.98 | locus YNL020C, strain ARK1, hits give low values 0.928 | locus YNL161W, strain CBK1, hits give low values 0.986 | locus YNL183C, strain NPR1, hits give low values 1.06 | locus YNL207W, strain RIO2, hits give low values 0.981 | locus YNL222W, strain SSU72, hits give low values 0.98 | locus YNL307C, strain MCK1 (second series), hits give low values 0.926 | locus YOL078W, strain AVO1, hits give low values 0.979 | locus YOL136C, strain PFK27, hits give low values 0.931 | locus YOR061W, strain CKA2, hits give low values 0.712 | locus YOR119C, strain RIO1, hits give low values 0.959 | locus YOR231W, strain MKK1, hits give low values 0.997 | locus YOR329C, strain SCD5, hits give low values 0.983 | locus YPL031C, strain PHO85, hits give low values 0.93 | locus YPL153C, strain RAD53, hits give low values 0.897 | locus YPL204W, strain HRR25, hits give low values 0.924 | locus YPL209C, strain IPL1, hits give low values 0.989 | locus YPL256C, strain CLN2, hits give low values 1.04 | locus YPR025C, strain CCL1, hits give low values 0.986 | locus YPR106W, strain ISR1, hits give low values 0.986 | locus YPR111W, strain DBF20, hits give low values 0.978 | strain NNK1, hits give low values 0.981 | strain TSCII, hits give low values 0.985
